This passage reports outcome and AC50 results from PubChem BioAssay (EPA / NIEHS).

SMILES strings stand for the structures. Activity calls are given as the source filed them. The calls were made as follows: active = hit-call score of the fitted dose curve at least 0.9, where 1 is the maximum; inactive = score below 0.9.

The nature of the experiment: CCTE_Simmons_MITO_max_resp_rate: CCTE's HepG2 Seahorse XF Respirometric Screening Assay at Maximal Respiratory State [uncoupled], Simmons Lab (AID 2284002). Particulars: actives raise or lower the signal. The protocol: CCTE_Simmons_MITO is cell-based, respirometric assay using HepG2 cells and a Seahorse XF Analyzer to measure oxygen consumption rates over four temporal phases spanning a total of 72 minutes: pre-injection (pre-treatment), basal (following test compound injection), maximal (following FCCP uncoupler injection), and inhibited (following rotenone/antimycin A injection)CCTE_Simmons_MITO_max_resp_rate is one of 4 assay components calculated from the CCTE_Simmons_MITO assay. It is designed to make measurements of maximal respiration using a form of respirometric reporter, as detected with […] signals by Seahorse XF96 technology. Data from the assay component CCTE_Simmons_MITO_max_resp_rate was analyzed at the endpoint, CCTE_Simmons_MITO_max_resp_rate_OCR, with bidirectional fitting relative to DMSO as the negative control and baseline of activity. Using a type of respirometric reporter, measures of maximal respiration for gain or loss-of-signal activity can be used to understand cellular oxygen consumption as it relates to cellular respiration. To generalize the intended target to other relatable targets, this assay endpoint is annotated to the mitochondria intended target family, where the subfamily is respiration.
Test chemicals were administered as a titrated series of 7 concentrations from 125 nM up to 100 uM [final] prior to kinetic endpoint detection at 6 minute intervals [3 min mix followed by 3 minutes measure] for 72 minutes. Three biological replicates of technical singles were run for every chemical concentration tested. Dimethylsulfoxide [DMSO] was used as the vehicle control. The electron transport chain inhibitor fenpyroximate was used as the positive control for decreased basal respiration and was administered as a titrated series of 6 concentrations from 250 nM up to 2.75 uM [final] with technical triplicates for the top concentration only. The uncoupler 2,4-dintirophenol was used as the positive control for increased basal respiration and was administered as a titrated series of 6 concentrations from 938 nM up to 40 uM [final] with technical triplicates for the top concentration only. A Seahorse XF Analzyer is required to measure the response.
Turning to `CCSC(=O)N(CC)C1CCCCC1`, the outcome was inactive.

Turning to `CC(c1ccc(O)cc1)(c1ccc(O)cc1)c1ccc(O)cc1`, the result was inactive.

With `CCNc1nc(NC(C)C)nc(SC)n1`, the compound was called inactive.

In the case of `C[C@]12CCC(=O)C=C1CC[C@@H]1[C@@H]2CC[C@]2(C)C(=O)CC[C@@H]12`, the outcome was inactive.

`CC(C)(O)C(=O)Nc1ccc([N+](=O)[O-])c(C(F)(F)F)c1`: the AC50 is 50 µM (active).

`C[C@]12CCC(=O)C=C1CC[C@@H]1[C@@H]2CC[C@@]2(C)[C@H]1CC[C@]2(C)O`: the compound was classed as inactive.

In the case of `O=C(O)C(F)(F)C(F)(F)C(F)(F)C(F)(F)C(F)(F)C(F)(F)C(F)(F)C(F)(F)F`, the call was inactive.

On to `O=C(O)C(F)(F)C(F)(F)C(F)(F)C(F)(F)C(F)(F)C(F)(F)C(F)(F)C(F)(F)C(F)(F)F`, for which the call was inactive.

As for `Oc1c(Cl)c(Cl)c(Cl)c(Cl)c1Cl`, the AC50 is 16.2 µM (active).

`CCCCCCCCCC[N+](C)(C)CCCCCCCCCC`: the AC50 was 26.4 µM (active).

`CCC(C)(c1ccc(O)cc1)c1ccc(O)cc1`: the AC50 is 25.9 µM (active).

In the case of `NS(=O)(=O)C(F)(F)C(F)(F)C(F)(F)C(F)(F)C(F)(F)C(F)(F)C(F)(F)C(F)(F)F`, the compound was called inactive.

`N#Cc1ccc(N(CC(N)=O)CC(F)(F)F)cc1C(F)(F)F`: the result was inactive.

`CCC(C)c1cc([N+](=O)[O-])cc([N+](=O)[O-])c1O` (centres undefined): the AC50 was 16 µM (active).

`COc1ccc(O)c(C(C)(C)C)c1`: the result was inactive.

In the case of `CC(C)(c1ccccc1)c1ccc(O)cc1`, the AC50 is 37.7 µM (active).

For the compound `CO/C=C(/C(=O)OC)c1ccccc1COc1cccc(C(F)(F)F)n1`, the AC50 was 1.3 µM (active).

For the compound `CCC(=O)O[C@H]1CC[C@H]2[C@@H]3CCC4=CC(=O)CC[C@]4(C)[C@H]3CC[C@]12C`, the compound was called inactive.

Consider `Oc1ccc(C(c2ccc(O)cc2)(C(F)(F)F)C(F)(F)F)cc1`, for which the concentration at half-maximal activity (AC50) is 21.6 µM (active).

One may read the AC50 as the concentration giving half of the maximal activity seen.
